Compound activity as filed in PubChem.
Hits are enriched below; roughly 2.4% of the tested compounds scored in any of these assays.
D2 ag-1: human D2 receptor agonism in beta-arrestin assay | DiscoveRx PathHunter D2 beta-arrestin, luminescence, 90 min; 100% = 57 uM dopamine signal | P14416 | activation, % (concentration not given with the values) | AID 624465 | actives 0.084% (n = 360,000); in the data active means activation above about 40%; inconclusive means between about 15% and that limit
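DiscoveRx PathHunter D2 beta-arrestin cells (2,100/well) attached overnight, then compound-stimulated 90 min at 37 C in HBSS/10 mM HEPES/0.1% Tween-20 buffer; beta-galactosidase complementation read by luminescence after 1 h at ambient temperature. Dopamine 57 uM final (EC100) as control.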
D2 antag: antagonizes the human D2 dopamine receptor | inhibition, % at 10 µM | actives 2% (n = 340,000) | P14416 | HEK293 TREx D2 cells, calcium flux, dopamine EC80; in the data active means inhibition above about 30%; inactive means below that, where a call was filed; further: 0% is about no effect
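Antagonism is scored as inhibition of an EC80 dopamine-evoked calcium signal in a force-coupled, tetracycline-inducible HEK293 T-REx D2 line, with compound present 180 s before agonist.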
D2 ag-2: D2 dopamine receptor (human) agonism; P14416; HEK293 T-REx D2 cells, calcium flux agonist mode; activation, % at 2 µM; actives 0.53% (n = 340,000); AID 485358;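 active means activation over 3 SD above normal in the single-dose calcium agonist read, cut at about 30% in these data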; further: 0% is about no effect
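Tetracycline-induced HEK293 Trex cells with D2 receptor force-coupled to calcium signaling, plated overnight at 30 C and loaded with no-wash calcium dye. Calcium flux read kinetically for 180 s after compound addition; responses flag agonists.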
D2 PAM-1: potentiates the human D2 dopamine receptor allosterically; DiscoveRx D2 beta-arrestin cells, luminescence, 90 min; 100% = 57 uM dopamine signal; P14416; potentiation, % (concentration not given with the values); actives 0.23% (n = 360,000); in the data active means potentiation above about 50%; inconclusive means mostly about 30% to 49%
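D2 cells co-treated with compound plus 50 nM dopamine (EC20) for 90 min at 37 deg C to detect potentiation. Beta-arrestin recruitment was read as enzyme-fragment luminescence after 1 h at ambient temperature. Full response was set by 57 uM dopamine.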
D2 PAM-2: positive allosteric modulators of human D2 dopamine receptor; P14416; HEK293 T-REx D2, calcium flux, EC20 dopamine potentiation; potentiation, % at 10 µM; actives 0.34% (n = 340,000);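 active means potentiation over 3 SD above the plate norm, cut at about 30% in these data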; further: 0% is about no effect
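Tetracycline-induced Hek293 Trex D2 cells, force-coupled to calcium, loaded with no-wash calcium dye. Compound added with 180 s kinetic read for agonism, then EC20 dopamine and a further 180 s read for potentiation.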
D3 arrestin ag: activates human D3 dopamine receptor beta-arrestin recruitment. AID 720506. DiscoveRx D3 beta-arrestin cells, luminescence, 90 min. shares compounds with D2 ag-2. Potency, µM (doses to about 76.9 µM), inactives show top-dose activation, actives largely listed as activators. actives 4% (n = 2,300);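 further: potency means the concentration at half of the fitted maximal effect; 100% = dopamine control response; nearly all actives have a fitted effect of over 70% in size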
Target sequence (P35462 whole entry, looked up): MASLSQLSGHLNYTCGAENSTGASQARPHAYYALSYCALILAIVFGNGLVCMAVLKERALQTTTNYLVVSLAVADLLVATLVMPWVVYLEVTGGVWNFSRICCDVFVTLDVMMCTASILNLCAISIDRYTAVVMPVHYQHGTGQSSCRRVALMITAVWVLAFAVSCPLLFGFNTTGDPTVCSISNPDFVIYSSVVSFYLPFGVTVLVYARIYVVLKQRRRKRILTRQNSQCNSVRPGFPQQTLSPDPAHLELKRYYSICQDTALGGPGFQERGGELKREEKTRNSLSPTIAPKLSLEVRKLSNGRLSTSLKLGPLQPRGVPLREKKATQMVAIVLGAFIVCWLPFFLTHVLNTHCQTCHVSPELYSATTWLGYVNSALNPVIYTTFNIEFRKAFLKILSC
D2 ag-3: activates human D2 dopamine receptor in D3 counterscreen; Potency, µM (top dose mostly 76.9 µM), for inactives: at the highest dose activation, most hits filed as activators; AID 720507; actives 5.9% (n = 2,300); DiscoveRx PathHunter D2 beta-arrestin, luminescence, 90 min; response scale: percent relative to full dopamine signal; shares compounds with D2 ag-2; further: potency means the concentration at half of the fitted maximal effect; % of control where 0% means no effect; nearly all actives have a fitted effect of over 70% in size
Active calls of the source: *; ? = inconclusive; nt = not tested or not shown. Unless noted, the call rests on the fitted dose curve; in most records, active means well fitted activation curve with a large enough effect; inconclusive means small, poorly fitted or top-dose-only effect; inactive means flat fitted curve, though single readings scatter.

SMILES	D2 ag-1	D2 antag	D2 ag-2	D2 PAM-1	D2 PAM-2	D3 arrestin ag	D2 ag-3
O=C(c1ccccc1F)N1CCN(Cc2ccccc2F)CC1	-7	-8	0	-16	4	nt	nt
CCCOc1ccc(-c2nn(-c3ccccc3)cc2C2NC(=O)NC(C)=C2C(=O)OC(C)C)cc1 (stereo unspecified)	nt	nt	0	nt	-5	nt	nt
COCCNC(=S)Nc1cc2oc3ccccc3c2cc1OC	2	30*	57*	-12	-19	-4%	17%
CCc1nc(C)cn1S(=O)(=O)c1cc(Br)c(C)cc1OC	-1	-7	-1	-12	18	nt	nt
O=C(Nc1cccc2ccccc12)N1CC=C(c2ccccc2)CC1	-1	-8	34*	-2	-20	?	19%
CCCCCn1c(=O)c(C(=O)OCC)c(O)c2ccccc21	-2	-2	-1	15	9	nt	nt
COc1ccc(CNc2cccc3[nH]c(C(F)(F)F)nc23)cc1OC	?	9	0	3	4	nt	nt
COc1cc2oc(=O)cc(CN3CCOCC3)c2cc1Cl	-3	nt	nt	-3	nt	nt	nt
COc1ccc(N2CCN(C(CNC(=O)C(=O)NCc3ccc(F)cc3)c3cccnc3)CC2)cc1 (stereo unspecified)	nt	nt	0	nt	8	nt	nt
CC(=C/c1ccccc1)/C=N/NC(=O)c1ccccn1	0	6	0	-11	-8	nt	nt
O=C(Nc1nc2ccccc2[nH]1)c1ccc(OC(F)F)cc1	2	-4	0	-6	-8	nt	nt
Fc1ccccc1CN1CCN(c2ncccn2)CC1	98*	84*	84*	?	-21	?	7.9µM*
FC(F)(F)c1ccc(Cl)c(NC2=NCCCCC2)c1	-6	11	53*	-10	-19	-1%	13%
c1ccc(OCCN2CCOCC2)cc1	0	13	38*	-2	3	-1%	5%
COc1c(C)cc(Br)cc1C(=O)Nc1ccccc1C	-9	8	-2	-5	-3	nt	nt
CC1CN(C(=O)c2cc(S(=O)(=O)N(C)c3ccc(F)cc3)ccc2Cl)CC(C)O1 (stereo unspecified)	-2	-9	1	6	-2	nt	nt
O=C(Cc1ccccc1)Nc1cccnc1	-5	-26	3	0	11	nt	nt
CCOC(=O)C1(C)CCN1C(=O)c1ccc(OC)c(F)c1 (stereo unspecified)	-5	nt	nt	-1	nt	nt	nt
COC(=O)C1CCN(Cc2cn(Cc3ccccc3)nc2-c2cc3ccccc3o2)CC1	-1	13	37*	-11	-13	-9%	8%
COc1ccc(Nc2nc(C)nc(N)c2S(=O)(=O)c2ccccc2)cc1	nt	nt	0	nt	2	nt	nt
CCOC(=O)c1ccc(NC(=O)CN2CCN(C(=O)c3ccco3)CC2)cc1	?	67*	80*	21	-6	22µM*	?
COc1ccccc1S(=O)(=O)N(C)C[C@@H]1OCc2cnnn2CCCC(=O)N([C@@H](C)CO)C[C@@H]1C	-4	nt	nt	-4	nt	nt	nt
Nc1c(C(=O)c2ccc(Cl)cc2)sc2nsc(SCCN3CCOCC3)c12	-1	-8	16	-4	11	2%	2%
O=c1[nH]c(C2CCCN(S(=O)(=O)c3ccc(F)cc3)C2)nc2c1nnn2Cc1ccc(F)cc1 (stereo unspecified)	0	68*	1	-3	-5	4%	-3%
CCOc1ccccc1C(=O)Nc1cc2c(cc1N1CCOCC1)n(C)c(=O)n2C	nt	nt	0	nt	9	nt	nt
SMILES	D2 ag-1	D2 antag	D2 ag-2	D2 PAM-1	D2 PAM-2	D3 arrestin ag	D2 ag-3
O=C(NNC1CC(=O)N(c2ccc(Cl)cc2)C1=O)c1ccco1 (stereo unspecified)	-2	3	0	-9	-3	nt	nt
COc1ccc2nc3sc(C(=O)NCCN4CCc5ccccc5C4)cc3cc2c1	?	53*	66*	-18	-34	23%	?
C/C(=N\NC(=S)NC1CCCCC1)c1ccccc1	11	41*	45*	-44	-23	3%	30%
Cc1c(C(=O)N2CCN(c3ccccc3)CC2)oc2c(Cl)cccc12	1	13	-1	-10	7	-6%	-3%
O=C(c1ccccc1Cl)N1CCN(Cc2ccc3c(c2)OCO3)CC1	-3	-6	-2	-3	10	nt	nt
CCOC(=O)N1CCc2[nH]c3ccc(C)cc3c2C1	3	-16	29	-13	21	-8%	0%
COc1ccc(NC(=O)c2cc(S(=O)(=O)N3CCCC3)c[nH]2)cc1	-30	-5	0	0	6	nt	nt
OCCN1CCN(CCOc2cccc(Cl)c2)CC1	3	76*	33*	-29	-23	?	4%
O=C(CCC(=O)N1CCOCC1)NCCc1ccccc1	12	22	2	-13	-9	-4%	26%
Clc1cccc(OCCN2CCN(CCOc3cccc(Cl)c3)CC2)c1	?	93*	74*	-15	-24	?	25%
Cc1cc(C(=O)OCC(=O)N2CCc3ccccc32)ccc1[N+](=O)[O-]	-6	nt	nt	-12	nt	nt	nt
N=C(N)N1CCN(Cc2ccccc2)CC1	nt	20	42*	nt	-18	-5%	-3%
Nc1nonc1OCCOCCOCCOc1nonc1N	-3	-17	0	-1	11	nt	nt
CC(=O)c1cccc(CN2CCCC(N3CCN(c4ccccc4F)CC3)C2)c1 (stereo unspecified)	12	nt	nt	-1	-28	8%	?
COc1cccc(N2CC(NC(=O)C(c3ccccc3)c3ccccc3)CC2=O)c1 (stereo unspecified)	nt	nt	-2	nt	3	nt	nt
O=C(COc1ccc2oc(-c3ccccc3)cc(=O)c2c1)Nc1ccccc1	0	-13	21	-4	-16	13%	1%
COc1ccc(S(=O)(=O)N2CCC(N3CCN(c4ccccc4OC)CC3)CC2)cc1	1	-15	37*	-13	-20	-8%	7%
O=C(CN1CCN(c2ccccn2)CC1)Nc1ccc(F)cc1F	11	25	59*	-1	-17	30%	?
